SMN2 splice up: increases expression of the SMN2 splice variant | Potency, µM (series often up to 46.1 µM), inactives show at the top dose activity change, positive = activation, actives largely listed as activators | 210,000 tested, 2.8% active | HEK293 SMN2-luciferase splicing reporter, luminescence, 30-36 h; note: % of control where 0% means no effect; nearly all actives have a fitted effect of over 55% in size
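HEK293 cells carry an SMN2 […]–luciferase reporter in which exon 7 inclusion puts luciferase in frame. Cells were plated 10-12 h before compound addition, then incubated 30-36 h at 37C. ONE-Glo luminescence was read; sodium butyrate at 4.5 mM final served as control.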
NPC1 prom act: activates the NPC1 promoter | Huh7 NPC1 promoter luciferase reporter, 24 h | Potency, µM (top dose mostly 9.22 µM), for inactives: at the top dose activation, most hits filed as activators | 320,000 tested, 2.4% active | AID 485313; note: % of control where 0% means no effect; nearly all actives have a fitted effect of over 60% in size
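In 1536-well qHTS, Huh7 cells harboring an NPC1 promoter–luciferase construct received compound for 24 h; activation was quantified by luminescence following luciferase reagent addition.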
ELG1 genotoxic: inducers of genotoxicity in HEK293T ELG1-luciferase cells. Potency, µM (series often up to 46 µM), for the others: top-dose activity change, positive = activation, most hits filed as activators. HEK293T ELG1-luciferase reporter, luminescence, 16 h. 330,000 tested, 1.3% active; note: % of control where 0% means no effect; nearly all actives have a fitted effect of over 60% in size
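Step 1: seed 2,000 HEK293T ELG1-luciferase cells per well. Step 2: add compound or DMSO, incubate 16 hr at 37 °C. Step 3: ONE-Glo, 30 min at room temperature, read luminescence.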
Rab9 prom act: activates the Rab9 promoter. Huh7 Rab9 promoter-luciferase reporter, luminescence, 24 h. AID 485297. 320,000 tested, 2.8% active. Potency, µM (titrated, usually from 9.22 µM), for inactives: at the top dose activation, negative = inhibition, most hits filed as activators; note: % of control where 0% means no effect; nearly all actives have a fitted effect of over 60% in size
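Cell-based reporter: Huh7 stable for Rab9 promoter-driven luciferase, plated in reduced-serum medium with 10% FBS at 1500 cells/well, compound-treated 24 h at 37 °C, luminescence read after 10 min reagent.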
FLuc modulator: counter-screen for miR-21 project: firefly luciferase inhibitors or activators | Potency, µM (top dose mostly 57.5 µM), for the others: top-dose activity change, negative = inhibition, most hits filed as inhibitors | AID 588342 | purified FLuc, Km substrates, luminescence inhibition | 360,000 tested, 6.9% active;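 note: plate controls were vehicle for no effect and reference inhibitor for full effect; nearly all actives have a fitted effect of over 55% in size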
Target sequence (P08659 whole entry, looked up): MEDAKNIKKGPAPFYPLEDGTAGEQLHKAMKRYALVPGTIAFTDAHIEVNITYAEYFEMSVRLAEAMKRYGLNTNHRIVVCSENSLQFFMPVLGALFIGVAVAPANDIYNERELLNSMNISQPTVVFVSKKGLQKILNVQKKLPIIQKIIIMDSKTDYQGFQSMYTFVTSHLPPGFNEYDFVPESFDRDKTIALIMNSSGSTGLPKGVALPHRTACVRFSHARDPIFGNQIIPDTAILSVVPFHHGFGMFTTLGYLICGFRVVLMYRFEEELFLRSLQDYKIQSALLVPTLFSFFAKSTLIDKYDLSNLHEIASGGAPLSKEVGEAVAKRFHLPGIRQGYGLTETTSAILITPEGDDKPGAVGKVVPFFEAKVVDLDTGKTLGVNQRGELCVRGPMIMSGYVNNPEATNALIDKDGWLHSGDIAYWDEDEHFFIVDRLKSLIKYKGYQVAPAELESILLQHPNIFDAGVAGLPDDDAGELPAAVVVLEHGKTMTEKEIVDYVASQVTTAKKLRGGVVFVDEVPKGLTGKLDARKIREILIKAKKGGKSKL
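Purified P. pyralis luciferase (10nM final) with 10uM D-luciferin and 10uM ATP (Km levels) in 50mM Tris acetate pH 7.5, 10mM Mg acetate, 0.01% Tween-20, 0.05% BSA; qHTS 6-point titration, ~60 µM downward; luminescence read.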
* = called active by the depositor; ? = inconclusive; nt = no result given; [ ] = another dose, or the depositor's remark. This is a sample that favours compounds with a hit; in the whole collection about 7.5% have one here. Calls come from the whole dose curve; as a rule, active = well fitted curve in the direction sought with a large enough effect; inconclusive = small, poorly fitted or top-dose-only effect, or another doubt; inactive = no such curve, though single readings can be large; an effect the other way counts as inactive or inconclusive. Potency is the fitted concentration of half-maximal effect.

SMILES	SMN2 splice up	NPC1 prom act	ELG1 genotoxic	Rab9 prom act	FLuc modulator
Cn1c(Cn2c(=O)sc3ccccc32)nnc1SCC(=O)NCc1ccc(F)cc1	5%	-3%	0%	1%	3%
Cc1ccc(NC(=O)Cn2nc(C(F)(F)F)c3c2CCCC3)cc1	1%	nt	nt	nt	-8%
Fc1ccccc1Cc1cn2cc(-c3ccc(Cl)cc3)nc2s1	?	nt	nt	nt	0.3µM*
Cc1cc2ccccc2n1CCNC(=O)c1cccs1	-29%	?	?	?	21µM*
COc1cccc(NC(=O)c2cc(-c3ccc(C)o3)nc3ccccc23)c1	nt	18%	2%	22%	?
CCOC(=O)Cc1cc(=O)n2[nH]c(C)cc2n1	31%	-1%	4%	-3%	-1%
Cc1ccc(-c2cc(C(=O)NCCCN3CCCC3)c3ccccc3n2)cc1C	nt	0%	?	-9%	?
CS(=O)(=O)c1ccc(Cl)c(S(=O)(=O)NCc2ccccc2)c1	8%	-3%	-2%	0%	3%
CCN(CC)c1ccc2nc3ccc(N)cc3[n+](-c3ccccc3)c2c1	nt	-36%	-3%	-34%	13µM*
O=C(O)c1cc(N/N=C/c2ccncc2)ccc1Cl	nt	18%	0%	20%	9.5µM*
Cc1nn(-c2nnc(NC3CCCCC3)nn2)c(C)c1Br	13µM*	2.2µM*	18µM*	2.2µM*	4.3µM*
CSc1ccccc1OCc1cc(C(=O)N(C)Cc2nonc2C)no1	nt	2.2µM*	?	2µM*	13µM*
Cc1ccc(/C=C/C(=O)c2ccc([N+](=O)[O-])o2)cc1	nt	-32%	-9%	-38%	?
O=[N+]([O-])c1ccc(CSc2nc3ccccc3[nH]2)cc1	16µM*	4µM*	?	2.2µM*	6µM*
COc1cc(-c2nnc(NC(=O)c3ccco3)o2)cc(OC)c1OC	nt	-1%	5%	-5%	-3%
Clc1ccc(-c2cc(CSc3ccccc3)on2)cc1	13µM*	4.5µM*	?	3.2µM*	2.4µM*
COC(=O)c1c(C)[nH]c(C(=O)CN2C(=O)NC3(CCOc4ccccc43)C2=O)c1C (stereo not given)	nt	-2%	1%	-5%	-1%
O=[N+]([O-])c1ccc(O)c(/C=N/Nc2nc3ccccc3[nH]2)c1	-100%	-35%	18µM*	-38%	?
Nc1nc(CSC(=S)N2CCOCC2)nc(Nc2ccc(F)cc2)n1	14µM*	26%	?	?	?
CCOc1ccc(NC(=O)CN(C)C(=O)c2cc(-c3ccc(OC)cc3)nc3ccccc23)cc1OCC	nt	-1%	-27%	2%	13µM*
CCCC(=O)Nc1ccc(Br)cn1	23%	0%	-7%	24%	-4%
O=C(COC(=O)Cn1cnc2ccccc2c1=O)NNC(=O)c1ccc(Br)cc1	nt	nt	-1%	nt	nt
O=C(/C=C\NCC(=O)c1ccccc1)c1ccc(F)cc1	-14%	20%	10%	26%	13µM*
COCCCNC(=O)Cn1c(=O)n(Cc2ccc(C(=O)NCc3ccc(C)cc3)cc2)c(=O)c2ccccc21	17%	nt	nt	nt	5%
O=C(CN1CCN(S(=O)(=O)c2ccc(Cl)cc2)CC1)Nc1ccc(N2CCOCC2)cc1	-3%	-2%	-1%	0%	-1%
SMILES	SMN2 splice up	NPC1 prom act	ELG1 genotoxic	Rab9 prom act	FLuc modulator
Nc1ccccc1-c1nc2ccccc2[nH]c1=O	nt	?	7%	?	24µM*
CCCNC(=O)OCCC12CC3CC(CC(C3)C1)C2	7%	16%	?	17%	12µM*
O=C(CCc1nc2ccccc2[nH]c1=O)OCc1ccc(S(=O)(=O)N2CCOCC2)cc1	0%	-2%	1%	3%	2%
CCn1c(/C=C/c2ccccc2)nc2ccccc21	7.1µM*	2µM*	?	1.3µM*	0.6µM*
Cc1ccc2nc(-c3ccncc3)cc(C(=O)N3CCOCC3)c2c1	nt	-3%	-3%	-1%	-2%
Cc1ccccc1N=C1NN=C(c2ccccc2F)CS1	11µM*	?	18%	?	21µM*
O=C1NC2=C(C(=O)CCC2)C(c2ccccc2[N+](=O)[O-])N1 (stereo not given)	nt	-3%	-1%	-1%	0%
CCOC(=O)c1sc(NC(=O)c2cc3nc(-c4ccccc4)cc(C(F)(F)F)n3n2)c(C(=O)OCC)c1C	-3%	nt	nt	nt	2%
CCCC(=O)C1=C(O)C(C(=O)OC)C(C)(C)CC1=N (stereo not given)	?	-3%	1%	16%	2%
CCOC(=O)c1ccc(NC(=O)CCc2nc(-c3ccc(Cl)cc3)no2)cc1	-19%	-5%	1%	-15%	-4%
Cc1cc(/C=C2\SC(=S)NC2=O)c(C)n1-c1cccc(O)c1	nt	2.5µM*	?	1.6µM*	1.1µM*
CCN(CC(=O)Nc1c(F)cccc1F)C(=O)c1cn2ccccc2n1	nt	-4%	4%	1%	5%
Cc1c2ccccc2nc2c(F)c(N(C)C)c(F)c(F)c12	?	21%	?	?	9.5µM*
CCOc1ccc2nc(SCc3ccc(OC)cc3)sc2c1	-21%	6%	1%	8%	13µM*
CSCc1c(C(=O)Nc2ccc3c(c2)OCO3)oc2ccccc12	nt	-26%	11%	19%	19µM*
O=C(COC(=O)c1cccnc1Cl)c1ccc2c(c1)OCCO2	-1%	24%	-3%	4.5µM*	0.11µM*
COc1ccc(OC)c(/C=C2\SC(=S)N(N3CCOCC3)C2=O)c1	nt	-1%	-1%	16%	-18%
O=c1[nH]cnc2ccsc12	12%	-3%	2%	0%	0%
Cc1ccc(CSCC(=O)Nc2ccccc2C(=O)O)cc1	nt	3.5µM*	8%	2.8µM*	12µM*
CN(C)CCCNC(=O)c1ccc(/C=N/O)nc1	nt	2.5µM*	?	2.8µM*	11µM*
COc1cccc(NC(=O)c2oc3ccccc3c2NC(=O)c2ccc3c(c2)OCO3)c1	1%	16%	-7%	28%	2.7µM*
Cc1ccc(Nc2nc(N)nc(-c3oc4ccccc4c3C)n2)cc1	13µM*	?	9.2µM*	-1%	7.6µM*
COC(=O)C1CN(C(=O)COc2ccc(Cl)cc2Cl)c2ccccc2O1 (stereo not given)	nt	1%	3%	1%	19µM*
O=C(Cn1cnc2c(nnn2Cc2ccccc2F)c1=O)NCC1CCCO1 (stereo not given)	-9%	-2%	1%	-2%	3%
Cc1ccc(F)cc1NC(=O)c1ccc(Cn2nc(N3CCN(c4ccccc4)CC3)ccc2=O)o1	nt	nt	nt	nt	-10%
CCOc1ccc(/C=N/Nc2ccccn2)cc1	1.6µM*	1.3µM*	2.3µM*	0.5µM*	1.2µM*
O/N=C(/Cc1ccccn1)c1ccccc1	-7%	8%	3%	7%	-4%

Screening results from PubChem.
